These results are taken from PubChem BioAssay (Tox21).

Each structure is given as a SMILES string. Inconclusive results are not listed. Entries that show only a call come without a potency. A number with no mark means an inactive call. Calls of active or inactive are those of the source. Calls follow the shape of the dose curve; as a rule, active = well fitted cell-killing curve with a large enough effect in the repeat runs; inconclusive = weak or mixed curves, or effect the other way; inactive = flat fitted curve, though single readings scatter.
Potency is read from the fitted curve at half-maximal effect.

This assay in a line: Nuclear factor erythroid 2-related factor 2/antioxidant responsive element (Nrf2/ARE) small molecule agonists: qHTS cell viability counter screen in human keratinocytes (AID 1919968). Also: nearly all actives have a fitted effect of over 55% in size. The settings on record: KeratinoSens HaCaT ARE cells viability, CellTiter-Fluor, 24 h; series mostly up to 92.4 µM. The source says: U.S. Tox21 Program National Center for Advancing Translational Sciences [NCATS] Division of Preclinical Innovation [DPI] U.S. Environmental Protection Agency [EPA] National Institutes of Environmental Health Sciences [NIEHS] National Toxicology Program [NTP] U.S. Food and Drug Administration [FDA] Tox21 Assay Overview: Oxidative stress has been implicated in the pathogenesis of a variety of diseases ranging from cancer to neurodegeneration. The antioxidant response element (ARE) signaling pathway plays an important role in the amelioration of oxidative stress. The KeratinoSens (Givaudan, Switzerland) is an in vitro test method which quantifies luciferase induction as a measure of activation of Keap1-Nrf2-antioxidationt/electrophile response element (ARE) dependant pathway in HaCaT human keratinocytes stably transfected with a selectable plasmid. The KeratinoSens assay is a cell-based assay with a reporter cell line to detect potential skin sensitizers by their ability to induce the Nrf2/ARE-response. The activation of the report gene under culture conditions can be detected by ONE-Glo Luciferase Assay System (Promega, Madison, WI). This cell line has been used to screen the Tox21 10K compound library to identify agonists that induce oxidative stress. The cytotoxicity of the Tox21 compound library against the KS-ARE cell line was tested in parallel by measuring the cell viability using CellTiter- Fluor assay system (Promega, Madison, WI) in the same wells.
Tox21 Assay Protocol Summary: HaCaT derived cell line KeratinoSens were dispensed at 1,500 cells/5uL/well in 1536-well white wall/solid bottom plates using a Multidrop Combi (ThermoFisher Scientific, Waltham, MA) dispenser. After the assay plates were incubated at 37 C/5% CO2 for 5 h, 23 nL of compounds dissolved in DMSO, positive controls or DMSO only was transferred to the assay plate by a pintool workstation (Kalypsys, San Diego, CA). The plates were incubated at 37 C/5% CO2 for 23 h, followed by addition of 1uL/well of CellTiter-Fluor reagent into the assay plates using a Flying Reagent Dispenser (Aurora Discovery, San Diego, CA) for cell viability readout that measures cytotoxicity. After 1 h incubation at 37 C/5% CO2 the fluorescence intensity was measured using a ViewLux (PerkinElmer, Shelton, CT) plate reader.
Regarding `C=COCC1CCC(CO)CC1` (stereo not given), the Potency entry is “inactive”.

As for `Nc1ccc(S(=O)(=O)O)c(N)c1`, the Potency entry is “inactive”.

Regarding `CC(C)C(=O)OC/C=C/c1ccccc1`, the Potency entry is “inactive”.

With `O=C(CN1CCN(Cc2ccc3c(c2)OCO3)CC1)N1c2ccccc2Sc2ccccc21`, the Potency entry is “inactive”.

As for `Cc1cccc(Nc2ccncc2S(=O)(=O)NC(=O)NC(C)C)c1`, the Potency entry was “inactive”.

For the compound `OC(CCN1CCCCC1)(c1ccccc1)c1ccccc1`, the Potency result is “inactive”.

For `CC(C)(C#N)Nc1nc(Cl)nc(NC2CC2)n1`, the Potency result was “inactive”.

As to `CCCCCCCC/C=C\CCCCCCCCCCCC(=O)O`, the Potency entry was “inactive”.

As to `Nc1cc(C(=O)O)c(O)c(S(=O)(=O)O)c1`, the Potency entry was “inactive”.

In the case of `Cc1cc(C)c(C=O)c(C)c1`, the Potency result is “inactive”.

Take `COc1ccc([C@@H]2Sc3ccccc3N(CCN(C)C)C(=O)[C@@H]2OC(C)=O)cc1`: the Potency entry was “inactive”.

As to `CCCCCCCCCC#N`, the Potency result is “inactive”.

Regarding `CC(=O)CC(=O)Nc1ccc(C)cc1C`, the Potency result is “inactive”.

With `O=c1[nH]c(=O)n([C@H]2O[C@H](CO)[C@@H](O)[C@@H]2O)cc1/C=C\Br`, the Potency entry was “inactive”.

Regarding `Cc1c(Cn2ccnc2)c2ccccc2n1CCC(=O)O`, the Potency entry is “inactive”.

As to `CCCCCc1ccco1`, the Potency entry was “inactive”.

In the case of `C=C/C(C)=C/C/C=C(\C)CCC=C(C)C`, the Potency result was “inactive”.

For `CC(=O)Oc1ccc(C(C)=O)cc1`, the Potency result was “inactive”.

`CCc1cc(Cl)c(OC)c(C(=O)NC[C@@H]2CCCN2CC)c1O`: the Potency entry was “inactive”.

With `CC(=O)OC1CCC(C(C)(C)C)CC1` (stereo not given), the Potency entry was “inactive”.

For the compound `COc1ccc(/C(C)=C/C(=O)O)c(OC)c1`, the Potency entry was “inactive”.

`Nc1ccccc1S(=O)(=O)c1ccccc1`: the Potency result was “inactive”.

In the case of `COc1ccc(S(=O)(=O)N2c3ccc(Cl)cc3[C@@](O)(c3ccccc3Cl)[C@H]2C(=O)N2CCC[C@@H]2C(N)=O)cc1OC`, the Potency result was “inactive”.

As for `CC12CCCC=C1C(=O)OC2=O` (stereo not given), the Potency result was “inactive”.

For the compound `C[C@@]12C(=O)OC(=O)[C@]1(C)C1CCC2O1`, the Potency is 16.8 µM (active).

As for `CCCCCCCC1CCCC1=O` (stereo not given), the Potency result is “inactive”.

Regarding `O=Cc1cccc(Br)c1`, the Potency entry is “inactive”.

As for `N[C@@H](Cc1cc(I)c(O)c(I)c1)C(=O)O`, the Potency entry is “inactive”.

In the case of `CC(CN(C)C)C(C)(O)Cc1ccc(Cl)cc1` (stereo not given), the Potency entry is “inactive”.

For the compound `CC(C)(C)c1cc(CCC(=O)NCCCCCCNC(=O)CCc2cc(C(C)(C)C)c(O)c(C(C)(C)C)c2)cc(C(C)(C)C)c1O`, the Potency result is “inactive”.

With `NS(=O)(=O)Cc1noc2ccccc12`, the Potency entry is “inactive”.

`CO[Si](OC)(OC)OC`: the Potency result is “inactive”.

In the case of `C[N+]12CCC(CC1)C(OC(=O)C(O)(c1ccccc1)c1ccccc1)C2` (stereo not given), the Potency entry was “inactive”.

On to `Cc1ccc(C(=O)Oc2ccc(C(O)CNC(C)(C)C)cc2OC(=O)c2ccc(C)cc2)cc1` (stereo not given), for which the Potency entry was “inactive”.

Regarding `CNC(=O)N(c1ccccc1)c1ccccc1`, the Potency entry is “inactive”.

As for `CCC(C)(C)C(=O)O`, the Potency result was “inactive”.

Regarding `C/C(=N\O)c1ccc(OCC(=O)N2CCCCC2)cc1`, the Potency entry is “inactive”.

As to `C[C@H]1C[C@H]2[C@@H]3CCC4=CC(=O)C=C[C@]4(C)[C@H]3C(=O)C[C@]2(C)[C@@]1(O)C(=O)CO`, the Potency result was “inactive”.

Turning to `CCN1CCN(c2cc(-c3ccc(F)cc3)c3c(n2)CCCCCC3)CC1`, the activity change, negative = cytotoxicity is -1.5% [at 19 µM].

`CC1(C)S[C@@H]2[C@H](NC(=O)Cc3ccccc3)C(=O)N2[C@H]1C(=O)O` (tested in a mixture with another compound): the Potency result was “inactive”.
